Results filed as inconclusive are left out. Active and inactive are the calls of the source. The calls were made as follows: active = hit-call score of the fitted dose curve at least 0.9, where 1 is the maximum; inconclusive = response in the unintended direction; inactive = score below 0.9.
The compounds below were run against rabbit Imidazoline 2 Central (I2C), CKB (gene 100009085) (UniProt P00567) (assay: NVS_ENZ_rabI2C: NovaScreen (NVS) Enzymatic Assay for rabbit Imidazoline 2 Central (I2C) (AID 2283228)).
Summary of the method: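 Rabbit brain membranes, cell-free; readout by filter-based scintillation counting 1.5 hours after dosing, loss of signal vs DMSO. Initial duplicate test at 25 uM, then concentration-response with 50 uM top concentration.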

Sequence of rabbit Imidazoline 2 Central (I2C), CKB (gene 100009085) (P00567 whole entry, looked up): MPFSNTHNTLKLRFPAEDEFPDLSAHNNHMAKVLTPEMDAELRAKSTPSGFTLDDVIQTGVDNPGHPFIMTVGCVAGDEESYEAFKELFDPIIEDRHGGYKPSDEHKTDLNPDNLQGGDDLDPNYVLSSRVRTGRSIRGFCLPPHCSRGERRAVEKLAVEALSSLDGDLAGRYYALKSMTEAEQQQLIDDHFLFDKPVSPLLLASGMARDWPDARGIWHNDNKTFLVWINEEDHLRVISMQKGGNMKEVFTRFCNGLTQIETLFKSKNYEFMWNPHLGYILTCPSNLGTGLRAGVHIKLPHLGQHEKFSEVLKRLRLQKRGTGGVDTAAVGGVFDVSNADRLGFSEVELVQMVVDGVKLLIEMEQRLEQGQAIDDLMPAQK

| Structure (SMILES) | outcome | AC50 |
| --- | --- | --- |
| Fc1ccccc1[C@@H](F)COC1CCC(Nc2ncnc3[nH]ncc23)CC1 (stereo partly drawn) | inactive |  |
| Nc1ccc(Nc2ccccc2)cc1 |  | 4.76 µM (active) |
| CCN(C(=O)c1cc(C)cc(OC[C@H](C)Nc2ccncc2)c1)C(C)C | inactive |  |
| CCOC(=O)c1ccc(C2CCC(NC[C@H](O)COc3ccc(O)c(NS(C)(=O)=O)c3)CC2)cc1 (stereo partly drawn) |  | 23.4 µM (active) |

What follows are compounds tested against human Vascular Endothelial Growth Factor Receptor 2 (VEGFR2), KDR (gene 3791) (UniProt P35968) (assay: NVS_ENZ_hVEGFR2: NovaScreen (NVS) Enzymatic Assay for human Vascular Endothelial Growth Factor Receptor 2 (VEGFR2) (AID 2283230)).
Summary of the method: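 Cell-free recombinant VEGFR2 kinase, fluorescent substrate with electrophoretic mobility-shift separation; read 1 h after dosing. Screened at 25 uM in duplicate, hits to concentration-response up to 50 uM; loss-of-signal versus DMSO.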

Sequence of human Vascular Endothelial Growth Factor Receptor 2 (VEGFR2), KDR (gene 3791) (P35968 whole entry, looked up): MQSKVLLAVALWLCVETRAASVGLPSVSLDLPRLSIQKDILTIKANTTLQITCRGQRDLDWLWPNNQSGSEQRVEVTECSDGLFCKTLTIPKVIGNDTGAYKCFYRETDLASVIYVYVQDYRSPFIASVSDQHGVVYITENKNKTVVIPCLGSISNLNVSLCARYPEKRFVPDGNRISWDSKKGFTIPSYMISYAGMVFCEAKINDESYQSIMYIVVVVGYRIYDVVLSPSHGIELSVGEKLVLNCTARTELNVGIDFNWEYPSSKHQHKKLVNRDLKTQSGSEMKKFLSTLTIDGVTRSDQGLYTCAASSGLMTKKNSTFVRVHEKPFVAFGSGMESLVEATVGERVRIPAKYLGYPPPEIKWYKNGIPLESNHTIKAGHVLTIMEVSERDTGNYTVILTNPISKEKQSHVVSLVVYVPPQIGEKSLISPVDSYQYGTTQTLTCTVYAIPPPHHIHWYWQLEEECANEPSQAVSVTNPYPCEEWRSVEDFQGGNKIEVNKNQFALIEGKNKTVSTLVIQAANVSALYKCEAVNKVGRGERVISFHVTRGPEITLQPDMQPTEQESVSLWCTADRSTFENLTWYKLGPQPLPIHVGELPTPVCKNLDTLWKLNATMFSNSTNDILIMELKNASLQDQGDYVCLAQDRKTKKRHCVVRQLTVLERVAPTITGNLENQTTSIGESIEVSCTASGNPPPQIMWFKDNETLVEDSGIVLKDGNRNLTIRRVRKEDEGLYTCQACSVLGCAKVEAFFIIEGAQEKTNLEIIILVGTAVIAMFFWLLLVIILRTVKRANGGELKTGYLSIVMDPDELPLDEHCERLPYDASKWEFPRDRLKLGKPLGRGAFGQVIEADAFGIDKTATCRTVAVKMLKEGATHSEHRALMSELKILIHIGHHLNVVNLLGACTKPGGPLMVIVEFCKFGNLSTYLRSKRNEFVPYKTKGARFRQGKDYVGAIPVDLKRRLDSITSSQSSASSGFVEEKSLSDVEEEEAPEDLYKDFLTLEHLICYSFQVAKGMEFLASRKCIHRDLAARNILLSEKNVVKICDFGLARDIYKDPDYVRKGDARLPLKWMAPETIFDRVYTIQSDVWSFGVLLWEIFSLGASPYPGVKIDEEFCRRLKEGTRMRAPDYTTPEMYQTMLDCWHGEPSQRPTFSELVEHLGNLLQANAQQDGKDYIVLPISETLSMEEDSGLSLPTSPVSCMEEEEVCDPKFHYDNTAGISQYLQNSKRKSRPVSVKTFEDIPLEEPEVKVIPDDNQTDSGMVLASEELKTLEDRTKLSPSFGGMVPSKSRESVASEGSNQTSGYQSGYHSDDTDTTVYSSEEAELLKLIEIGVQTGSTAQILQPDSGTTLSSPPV

| Structure (SMILES) | outcome | AC50 |
| --- | --- | --- |
| CC(C)=CCC/C(C)=C\CO | inactive |  |
| COc1ccc2sc(C(=O)Nc3nnn[nH]3)c(OC(C)C)c2c1 | inactive |  |
| On1ccccc1=S | inactive |  |
| Fc1ccccc1[C@@H](F)COC1CCC(Nc2ncnc3[nH]ncc23)CC1 (stereo partly drawn) |  | 0.213 µM (active) |
| CCOCCOCCOCCO | inactive |  |
| CCCCCCCCCCCCCCCO | inactive |  |
| CCC(C)(C)C(=O)O[C@H]1C[C@@H](C)C=C2C=C[C@H](C)[C@H](CC[C@@H]3C[C@@H](O)CC(=O)O3)[C@H]21 | inactive |  |
| CCOC(=O)COc1ccc2c(c1)CC(NCC(O)c1cccc(Cl)c1)CC2 (stereo not drawn) | inactive |  |
| C=CC(=C)CCC=C(C)C | inactive |  |
| CCOc1cccc(-n2cc(C(=O)N3CCN(c4cc(C(=O)O)c5ccccc5c4)CC3)nc2-c2ccc(C)cc2)c1 | inactive |  |

The compounds below were run against sheep Cyclooxygenase-2 (Cox2), PTGS2 (gene 443460) (UniProt P79208) (assay: NVS_ENZ_oCOX2: NovaScreen (NVS) Enzymatic Assay for sheep Cyclooxygenase-2 (Cox2) (AID 2283231)).
Summary of the method: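 Colorimetric absorbance read-out of COX activity, taken 0.66 hour post-dosing, using native protein from sheep placenta. Single-concentration duplicate screen (25 uM), then singleton concentration-response up to 50 uM for actives.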

Sequence of sheep Cyclooxygenase-2 (Cox2), PTGS2 (gene 443460) (P79208 whole entry, looked up): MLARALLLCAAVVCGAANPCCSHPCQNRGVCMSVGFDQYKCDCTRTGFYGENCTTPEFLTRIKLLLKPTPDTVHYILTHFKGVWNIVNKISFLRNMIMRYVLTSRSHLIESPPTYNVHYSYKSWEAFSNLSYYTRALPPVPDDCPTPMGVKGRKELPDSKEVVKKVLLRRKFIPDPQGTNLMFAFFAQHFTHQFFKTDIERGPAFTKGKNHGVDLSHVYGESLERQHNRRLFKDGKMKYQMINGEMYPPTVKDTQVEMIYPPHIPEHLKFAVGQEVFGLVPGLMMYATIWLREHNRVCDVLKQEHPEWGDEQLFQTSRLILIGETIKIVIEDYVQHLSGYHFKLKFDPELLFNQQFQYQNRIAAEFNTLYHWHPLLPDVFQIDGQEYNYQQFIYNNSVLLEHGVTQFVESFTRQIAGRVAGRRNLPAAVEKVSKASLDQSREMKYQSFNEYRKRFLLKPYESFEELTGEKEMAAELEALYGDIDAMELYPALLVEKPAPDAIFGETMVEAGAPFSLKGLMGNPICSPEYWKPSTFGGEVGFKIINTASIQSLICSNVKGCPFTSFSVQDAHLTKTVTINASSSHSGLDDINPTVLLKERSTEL

| Structure (SMILES) | AC50 | outcome |
| --- | --- | --- |
| CC(C)=CCC/C(C)=C\CO | 4.26 µM (active) |  |
| C[C@](N)(Cc1ccc(O)c(O)c1)C(=O)O | 6.83 µM (active) |  |
| Cc1ccc(C)c(O)c1 |  | inactive |
| CC(=O)c1ccc2c(c1)[C@H](NC(=O)c1ccc(F)cc1)[C@@H](O)C(C)(C)O2 | 11.3 µM (active) |  |
| O=C(OC[C@H]1O[C@@H](OC(=O)c2cc(O)c(O)c(OC(=O)c3cc(O)c(O)c(O)c3)c2)[C@H](OC(=O)c2cc(O)c(O)c(OC(=O)c3cc(O)c(O)c(O)c3)c2)[C@@H](OC(=O)c2cc(O)c(O)c(OC(=O)c3cc(O)c(O)c(O)c3)c2)[C@@H]1OC(=O)c1cc(O)c(O)c(OC(=O)c2cc(O)c(O)c(O)c2)c1)c1cc(O)c(O)c(OC(=O)c2cc(O)c(O)c(O)c2)c1 | 2.87 µM (active) |  |
| COc1ccc(-n2nc(C(F)F)cc2-c2ccc(S(C)=O)cc2)cc1 (stereo not drawn) | 0.478 µM (active) |  |
| CCOC(=O)c1ccc(C2CCC(NC[C@H](O)COc3ccc(O)c(NS(C)(=O)=O)c3)CC2)cc1 (stereo partly drawn) | 8.48 µM (active) |  |
| CCCCCCc1ccc(O)cc1O | 11 µM (active) |  |
| CCOc1cccc(-n2cc(C(=O)N3CCN(c4cc(C(=O)O)c5ccccc5c4)CC3)nc2-c2ccc(C)cc2)c1 | 6.87 µM (active) |  |

Reference: PubChem BioAssay (EPA / NIEHS)
